The panel holds about 83,000 compounds, 20% with a hit somewhere; the sample as a whole holds those more often.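 Assay: single dose, 48 h. Readout: percent growth (0 = no net growth; negative = cell death). Active: <10.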 Values without a mark were called inactive. Activity calls are given as the source filed them.
Tests used:
Experiment in all cases: NCI-60 one-dose screen, 48 h (100 = growth as untreated, 0 = no growth, -100 = all killed)
Details in all cases: 10 µM unless noted
K-562 leukemia = test system: K-562 leukemia
MALME-3M melanoma = test system: MALME-3M melanoma
MDA-MB-231 breast = test system: MDA-MB-231 breast
RXF 393 renal = test system: RXF 393 renal
SF-268 CNS = test system: SF-268 CNS
SF-295 CNS = test system: SF-295 CNS
SF-539 CNS = test system: SF-539 CNS
UACC-257 melanoma = test system: UACC-257 melanoma
M14 melanoma = test system: M14 melanoma
HCT-15 colon = test system: HCT-15 colon
HT29 colon = test system: HT29 colon
SNB-75 CNS = test system: SNB-75 CNS
SNB-19 CNS = test system: SNB-19 CNS
U251 CNS = test system: U251 CNS
PC-3 prostate = test system: PC-3 prostate
SK-MEL-5 melanoma = test system: SK-MEL-5 melanoma
UACC-62 melanoma = test system: UACC-62 melanoma
SK-MEL-28 melanoma = test system: SK-MEL-28 melanoma
SK-MEL-2 melanoma = test system: SK-MEL-2 melanoma

| Compound | growth (K-562 leukemia) | growth (MALME-3M melanoma) | growth (MDA-MB-231 breast) | growth (RXF 393 renal) | growth (SF-268 CNS) | growth (SF-295 CNS) | growth (SF-539 CNS) | growth (UACC-257 melanoma) | growth (M14 melanoma) | growth (HCT-15 colon) | growth (HT29 colon) | growth (SNB-75 CNS) | growth (SNB-19 CNS) | growth (U251 CNS) | growth (PC-3 prostate) | growth (SK-MEL-5 melanoma) | growth (UACC-62 melanoma) | growth (SK-MEL-28 melanoma) | growth (SK-MEL-2 melanoma) |
| --- | --- | --- | --- | --- | --- | --- | --- | --- | --- | --- | --- | --- | --- | --- | --- | --- | --- | --- | --- |
| CS(=O)(=O)c1ccc(-c2nc3ccccn3c2-c2nc3ccc([N+](=O)[O-])cc3[nH]2)cc1 | 91.3% | 86% | 86.5% | 101% | 94.1% | 92.2% | 89.5% | 106% | 97.3% | 97.1% | 109% | 82.9% | 99.6% | 104% | 86.3% | 95.2% | 88.6% | 98% | 105% |
| O=C(N/N=C/c1ccc([N+](=O)[O-])o1)c1[nH]c2ccc(Br)cc2c1-c1ccccc1 | 3.51% (active) | 23% | -2.79% (active) | 50.1% | 24.8% | 21.3% | 4.34% (active) | 37.5% | -35.4% (active) | 9.3% (active) | 9.21% (active) | 17.7% | 22% | 13.3% | 16.2% | -84% (active) | 6.4% (active) | 55.9% | -12.4% (active) |
| Cc1cc2nc3c4cc(Cl)ccc4n(CC(=O)NCCN(C)C)c3nc2cc1C | -32.9% (active) | -66.9% (active) | 53.2% | 61.1% | 83% | 93.5% | 21.8% | 105% | -88.7% (active) | -7.4% (active) | -75.5% (active) | 64.1% | 81.5% | -38% (active) | 60.8% | 89.8% | 79.4% | -88.6% (active) | 112% |
| COc1cc(/C=C/C(=O)c2ccc(C(F)(F)F)cc2)ccc1Oc1nc(NCCO)nc(N2CCOCC2)n1 | 6.49% (active) | 85.7% | 92.9% | 90.8% | 87.3% | 96% | 98.2% | 97.4% | 97.6% | 70.5% | 96.2% | 91.4% | 87.6% | 70.1% | 87.2% | 94% | 78.7% | 96.1% | 98.8% |
| NS(=O)(=O)c1cccc(Nc2nc(SCC(=O)c3ccc(Cl)cc3)nc3ccccc23)c1 | 68.2% | 66.4% | 56% | 72.2% | 41.8% | 71.8% | 50.9% | 95% | 99.3% | 88.8% | 88.4% | 33.6% | 69.6% | 46.4% | 57.2% | 73.5% | 62.6% | 89% | 77.3% |
| CN1CCc2c(sc3ncnc(N/N=C/c4ccc(Cl)c(Cl)c4)c23)C1 | 27.4% | 38.6% | 13.7% | 42.1% | 61.1% | 34.7% | -61.6% (active) | 92.4% | -11.8% (active) | 3.04% (active) | -46.6% (active) | 79.5% | 42% | -43.6% (active) | 53.6% | 86.6% | -26.8% (active) | 21.4% | 117% |
| COc1ccc2[nH]cc(-c3cc(N)n4nc(-c5c[nH]c6ccc(OC)cc56)cc4n3)c2c1 | -35.5% (active) | -68.4% (active) | -12.6% (active) | -50.6% (active) | -30% (active) | 25.2% | -89.7% (active) | -21.8% (active) | -78.3% (active) | 1.36% (active) | -56.1% (active) | 106% | 78.6% | -87.6% (active) | 5.09% (active) | 3.11% (active) | -53.4% (active) | -69.4% (active) | 72.5% |
| COc1cc(/C=C/C(=O)c2ccc(C)cc2)ccc1Oc1nc(NCCO)nc(N2CCOCC2)n1 | 6.48% (active) | 71.6% | 67.7% | 82.1% | 66.1% | 79.8% | 39.5% | 101% | -64.4% (active) | 14.5% | 19.4% | 93.7% | 44% | 34.6% | 30.6% | 43.7% | 53.4% | 76.6% | 99.9% |
| Cn1ccnc1C(=O)/C=C/c1ccc(NC(=O)Nc2ccc(F)cc2)cc1 | 9.78% (active) | 69% | 28.8% | 19.4% | 55.6% | 23.3% | -15.6% (active) | 85.6% | 45.1% | 21% | 11.7% | 39.3% | 33.9% | 20.1% | 53.2% | 77.8% | 46.3% | 75.5% | 95% |
| NS(=O)(=O)c1cccc(Nc2nc(SCC(=O)c3ccc(Br)cc3)nc3ccccc23)c1 | 44.7% | 54.7% | 64.5% | 24.5% | 32.8% | 17.4% | 72% | 96.1% | 80.2% | 67.4% | 90.2% | 10.9% | 35.3% | 59.7% | 36.5% | 58.7% | 59.1% | 84.4% | 89.9% |
| CC(C)(O)c1cncc(-c2ccc3ncnc(N4CCc5cc(F)c(Cl)cc54)c3c2)c1 | 33.6% | 16.1% | 30.3% | -17% (active) | 26.1% | 7.56% (active) | 4.86% (active) | 42.8% | 32.2% | 14.1% | 20.8% | -20% (active) | 25.2% | 42.6% | 18.7% | 13.4% | 5.48% (active) | 24.8% | -1.1% (active) |
| Clc1ccc2c(OCCCN3CCOCC3)c3oc4ccccc4c3nc2c1 | 19.8% | 12.5% | 32.3% | 26.7% | 38.3% | 26% | 22.9% | 59.8% | 30.3% | 20.3% | 25.2% | 43.5% | 41.9% | 36.2% | 50.7% | 42.7% | 33.6% | 42.1% | 78.2% |
| N#Cc1ccc(/C=N/NC(=O)c2[nH]c3ccc(Br)cc3c2-c2ccccc2)s1 | 8.83% (active) | 50.1% | 22.1% | 56% | 30% | 11.7% | 2.47% (active) | 40.9% | 9% (active) | 8.95% (active) | 5.64% (active) | 49.7% | 29.4% | 16.5% | 25% | -40.9% (active) | 23.4% | 58.4% | 30.4% |
| C#Cc1nc(C2=C(C)C(=O)/C(=N/OC(C)=O)C2)cs1 | 84% | 86.1% | 30.3% | 85.1% | 82.2% | 56.1% | 58.4% | 86.5% | 85.2% | 88.1% | 115% | -46.3% (active) | 96.2% | 98.1% | 94.3% | 97.3% | 80.3% | 107% | 96.9% |
| C#Cc1nc(C2=C(C)C(O)/C(=N/O)C2)cs1 (centres undefined) | 87.2% | 99.5% | -28.1% (active) | 93.7% | 65.3% | 65% | 25.5% | 90.7% | 93.8% | 88.1% | 113% | -85.7% (active) | 109% | 109% | 101% | 94.9% | 88% | 111% | 103% |
| NS(=O)(=O)c1ccc(Nc2nc(Nc3ccccc3)nc(-n3nc(-c4ccccc4)cc3-c3ccccc3)n2)cc1 | 11.5% | 60% | 37% | 22.8% | 37.8% | 34.3% | 37.2% | 59.6% | 26.5% | 18.3% | 4.52% (active) | 56.4% | 50.1% | 33.3% | 26.7% | 39.2% | 54.8% | 54.6% | 56.3% |
